PubChem BioAssay (EPA / NIEHS)
Results filed as inconclusive are left out. Activity calls are given as the source filed them. The calls were made as follows: active = hit-call score of the fitted dose curve at least 0.9, where 1 is the maximum; inconclusive = response in the unintended direction; inactive = score below 0.9.

Assay: Tanguay_ZF_120hpf_SWIM_legacy: (Legacy) Oregon State University Tanguay Lab 120 Hour Post-fertilization zebrafish Assay for Swim Bladder Malformation (AID 2283654);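 also: swim bladder malformation in each larva scored yes or no under brightfield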
Method in brief: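 Scoring is binary for swim bladder defects at 120 hpf, by brightfield inspection of zebrafish larvae. Embryos were exposed singly from 6 hpf after pronase dechorionation, at 28C with 0.64% DMSO; mortality excluded scoring.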

SMILES | outcome
CCCCC(CC)COC(=O)CCCCCCCCC(=O)OCC(CC)CCCC (stereo not drawn) | inactive
C=CCCCCCCCCC(=O)O | inactive
CNS(=O)(=O)c1cc(C(=O)N2CCC(CCN3C4CCC3CC(n3c(C)nc5ccccc53)C4)(c3cccc(F)c3)CC2)c(Cl)cc1F (stereo not drawn) | inactive
COC(=O)c1c(Cl)c(Cl)c(C(=O)OC)c(Cl)c1Cl | inactive
CCOCCO | inactive
CC1=CC(=O)CC(C)(C)C1 | inactive
O=C1CCC(N2C(=O)c3ccccc3C2=O)C(=O)N1 (stereo not drawn) | inactive
COc1ccc(-n2nc(C(F)F)cc2-c2ccc(S(C)=O)cc2)cc1 (stereo not drawn) | inactive
C1=CCCC=CCCC=CCC1 | inactive
CCCC(=O)OCC | inactive
Cc1ccc(C)c(O)c1 | inactive
COC(=O)CC(=O)OC | inactive
CCCCC(CC)COC(=O)c1ccc(C(=O)OCC(CC)CCCC)cc1 (stereo not drawn) | inactive
CC(C)=CCC/C(C)=C/CO | inactive
CNCc1ccc(NC(=O)c2c[nH]c3c2C(=O)CCC3)cc1 | inactive
CCCCCCCCCCCCCCCO | inactive
COC(=O)c1ccccc1O | inactive
CCc1cc(SCc2sc(-c3ccc(C(F)(F)F)cc3)nc2CN2CCN(c3ccc(OC)cc3)CC2)ccc1OCC(=O)O | inactive
COc1ccc(/C=C/S(=O)(=O)NC(=O)c2ccc(C)cc2Cl)cc1 | inactive
CCOCCOCCOCCO | inactive
Cc1ccc(S(=O)(=O)O)cc1C | inactive
CC(=O)OCCC(C)C | inactive
O=C(O)CC(O)C(=O)O (stereo not drawn) | inactive
O=C1CCCCCN1 | inactive
CC(C)CCCCCCCOC(=O)CCCCC(=O)OCCCCCCCC(C)C | inactive
Clc1nc(Cl)c(Cl)c(Cl)c1Cl | inactive
Cn1c(=O)c2c(ncn2C)n(C)c1=O | inactive
CC[C@H]1CC[C@H](NCc2cc3c(cc2OC)[C@H]2C[C@H]2C(=O)N3C)[C@H](c2ccccc2)N1 | inactive
O=C1OC(=O)C2C3C=CC(C3)C12 (stereo not drawn) | inactive

Assay: Tanguay_ZF_120hpf_TRUN_legacy: (Legacy) Oregon State University Tanguay Lab 120 Hour Post-fertilization zebrafish Assay for Truncated Body (AID 2283655)
Method in brief: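 5D wild-type larvae; pronase dechorionation; static exposure 6→120 hpf, 28C; DMSO 0.64% final; 5uM trimethyltin chloride positive control. Readout: presence/absence of truncated body, analyzed relative to DMSO.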

SMILES | outcome
CCCCC(CC)COC(=O)CCCCCCCCC(=O)OCC(CC)CCCC (stereo not drawn) | inactive
C=CCCCCCCCCC(=O)O | inactive
CNS(=O)(=O)c1cc(C(=O)N2CCC(CCN3C4CCC3CC(n3c(C)nc5ccccc53)C4)(c3cccc(F)c3)CC2)c(Cl)cc1F (stereo not drawn) | inactive
COC(=O)c1c(Cl)c(Cl)c(C(=O)OC)c(Cl)c1Cl | inactive
CCOCCO | inactive
CC1=CC(=O)CC(C)(C)C1 | inactive
O=C1CCC(N2C(=O)c3ccccc3C2=O)C(=O)N1 (stereo not drawn) | inactive
COc1ccc(-n2nc(C(F)F)cc2-c2ccc(S(C)=O)cc2)cc1 (stereo not drawn) | inactive
C1=CCCC=CCCC=CCC1 | inactive
CCCC(=O)OCC | inactive
Cc1ccc(C)c(O)c1 | inactive
COC(=O)CC(=O)OC | inactive
CCCCC(CC)COC(=O)c1ccc(C(=O)OCC(CC)CCCC)cc1 (stereo not drawn) | inactive
CC(C)=CCC/C(C)=C/CO | inactive
CNCc1ccc(NC(=O)c2c[nH]c3c2C(=O)CCC3)cc1 | inactive
CCCCCCCCCCCCCCCO | inactive
COC(=O)c1ccccc1O | inactive
CCc1cc(SCc2sc(-c3ccc(C(F)(F)F)cc3)nc2CN2CCN(c3ccc(OC)cc3)CC2)ccc1OCC(=O)O | inactive
COc1ccc(/C=C/S(=O)(=O)NC(=O)c2ccc(C)cc2Cl)cc1 | inactive
CCOCCOCCOCCO | inactive
Cc1ccc(S(=O)(=O)O)cc1C | inactive
CC(=O)OCCC(C)C | inactive
O=C(O)CC(O)C(=O)O (stereo not drawn) | inactive
O=C1CCCCCN1 | inactive
CC(C)CCCCCCCOC(=O)CCCCC(=O)OCCCCCCCC(C)C | inactive
Clc1nc(Cl)c(Cl)c(Cl)c1Cl | inactive
Cn1c(=O)c2c(ncn2C)n(C)c1=O | inactive
CC[C@H]1CC[C@H](NCc2cc3c(cc2OC)[C@H]2C[C@H]2C(=O)N3C)[C@H](c2ccccc2)N1 | inactive
O=C1OC(=O)C2C3C=CC(C3)C12 (stereo not drawn) | inactive
